PINK1 expr mod = PINK1 expression modulation; Potency, µM (titrated, usually from 76.6 µM), inactives show at the top dose activation (PINK1 increase), hits mostly activators; PINK1 immunofluorescence, high-content cytometry, 24 h; hit rate 0.2% among 410,000; AID 624263; active means well fitted activation curve with a large enough effect; inconclusive means small, poorly fitted or top-dose-only effect; cell line not stated here; further: % of control where 0% means no effect; nearly all actives have a fitted effect of over 65% in size
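Stable cell line treated 24 h with compounds at 5 concentrations (CCCP controls), then fixed and immunostained for PINK1 plus nuclear and cell stains; PINK1 immunofluorescence quantified by laser-scanning microplate cytometry.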
Sfp inh = Sfp phosphopantetheinyl transferase inhibition. Q9F4F7. Biochemical Sfp PPTase activity, qHTS. Potency, µM, for the others: largest response in the series, negative = inhibition, usual class: inhibitors. hit rate 3.5% among 310,000. AID 1490;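 further: the enzyme is Sfp with the accession as filed and its product quenches rhodamine fluorescence; 0% = enzyme reaction without inhibitor and -100% = no enzyme wells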
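Reaction rates are the 30-min fluorescence difference (ex 525, em 598 nm) in wells containing 15 nM Sfp, 5 uM rhodamine-CoA and 12.5 uM BHQ-2-YbbR at pH 7.6 with 10 mM MgCl2.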
RORgamma inh = blocks mouse ROR gamma transcriptional activity; hit rate 5.4% among 310,000; Potency, µM (titrated, usually from 53.6 µM), without a hit: at the top dose activity change, negative = inhibition, usual class: inhibitors; P51450; Drosophila S2 Gal4-RORgamma UAS-luciferase reporter, 20 h; further: on the % scale 0 is the no-effect control and ±100 the full control effect; nearly all actives have a fitted effect of over 60% in size
Target sequence (P51450 whole entry, looked up, the tested form may be a part): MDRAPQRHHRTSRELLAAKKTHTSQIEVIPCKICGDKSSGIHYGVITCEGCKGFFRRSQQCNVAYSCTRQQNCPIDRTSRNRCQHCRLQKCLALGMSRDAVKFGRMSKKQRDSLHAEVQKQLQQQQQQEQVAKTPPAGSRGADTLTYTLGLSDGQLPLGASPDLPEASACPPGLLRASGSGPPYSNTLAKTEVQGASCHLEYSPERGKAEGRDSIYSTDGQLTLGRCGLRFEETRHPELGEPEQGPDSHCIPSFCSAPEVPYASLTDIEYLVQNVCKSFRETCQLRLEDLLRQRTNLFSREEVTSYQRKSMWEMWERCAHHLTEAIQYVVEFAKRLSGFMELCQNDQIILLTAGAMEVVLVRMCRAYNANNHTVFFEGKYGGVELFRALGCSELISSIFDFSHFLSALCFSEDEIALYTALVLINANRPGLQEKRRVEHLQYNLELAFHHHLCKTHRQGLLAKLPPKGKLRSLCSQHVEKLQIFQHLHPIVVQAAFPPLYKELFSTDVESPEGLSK
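Read-out: Photinus luciferase luminescence; inhibitors lower reporter signal. Insect Schneider cells with Gal4-ROR gamma fusion under metallothionein promoter, UAS reporter; 700 uM final copper sulfate induction, 20 hr, ambient temperature.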
ClpP mod = qHTS Assay for Activators of ClpP; hit rate 1.9% among 340,000; purified B. subtilis ClpP, FRET peptide cleavage, 20 min; AID 651965, 2013; ATP-dependent Clp protease proteolytic subunit (Bacillus subtilis (strain 168)), P80244; Potency, µM (titrated, usually from 57.5 µM), without a hit: at the top dose activity change, negative = active; active means well fitted falling curve with a large enough effect; inconclusive means small, poorly fitted or top-dose-only effect; inactive means no such curve, though single readings can be large or run the other way; further: the source files actives as falling curves though it sought activators and does not explain the sign; nearly all actives have a fitted effect of over 65% in size
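FRET quenching reversal measured ClpP activation: 10 microg/mL B. subtilis ClpP at pH 8 with the FRET-FV decapeptide, read at 430 nm after 320 nm excitation. The 20-min minus 0-min signal was scaled between DMSO/no-enzyme wells and ADEP (5.8 microM final).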
Epigenetic derep = epigenetic control regulation, reporter derepression; AID 1865; murine LDR cells, GFP reporter derepression, 30 h; Potency, µM (doses to about 53.9 µM), inactives show at the top dose GFP activation, most hits filed as activators; hit rate 0.2% among 280,000; further: % of control where 0% means no effect; nearly all actives have a fitted effect of over 60% in size
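Reporter derepression read as number of fluorescent GFP-positive objects, 20-120 um in size, counted by laser-scanning cytometer. Mouse LDR line with an epigenetically silenced CMV-GFP locus; compound incubation 30 h, 37 C.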
VP16 counter = inhibits Gal4-VP16 luciferase reporter, ROR gamma counter-screen; Drosophila S2 Gal4-VP16 UAS-luciferase, luminescence, 20 h; Potency, µM (highest dose often 53.6 µM), for the others: at the highest dose activity, negative = inhibition, most hits filed as inhibitors; hit rate 3.5% among 310,000; AID 2546;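 further: Gal4-VP16 expression switched on by copper sulfate through the metallothionein promoter; on the % scale 0 is the no-effect control and ±100 the full control effect; nearly all actives have a fitted effect of over 50% in size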
Numbers without * were called inactive; ? = inconclusive; / = no result given; ! = not confirmed by another sample; [ ] = dose if it differs, or a comment. Only some compounds are listed: those with a hit (about 8.1% of all), similar ones and a draw of the others. Unless noted, the call rests on the fitted dose curve; in most records, active means well fitted curve in the direction sought with a large enough effect; inconclusive means small, poorly fitted or top-dose-only effect, or another doubt; inactive means no such curve, though single readings can be large; an effect the other way counts as inactive or inconclusive. Potency means the concentration at half of the fitted maximal effect.

SMILES	PINK1 expr mod	Sfp inh	RORgamma inh	ClpP mod	Epigenetic derep	VP16 counter
COc1ccc(-c2ccc(=O)n(CC(=O)Nc3ccc4c(c3)OCCO4)n2)cc1	-1.0%	7.4%	11.2µM*	/	1.0%	?
CC(=O)c1cccc(NC(=O)c2ccc(-n3c(C)nnc3C)cc2)c1	3.9%	/	/	-2.0%	0.0%	/
O=C(CNCc1cccs1)NC12CC3CC(CC(C3)C1)C2	-0.3%	-10.1%	2.1%	-1.6%	0.2%	0.1%
Cc1sc2nc(CSc3n[nH]c(N)n3)[nH]c(=O)c2c1C	1.2%	79.4µM*	-3.2%	/	-1.4%	-10.7%
CCC(C)NC(=O)Cn1c(=O)n(-c2cc(OC)cc(OC)c2)c(=O)c2ccccc21 (stereo unspecified)	0.0%	/	/	-2.8%	2.2%	/
O=C1CC(c2ccc(O)c(O)c2)Oc2cc(O)cc(O)c21 (stereo unspecified)	-0.3%	-21.8%	14.1%	-15.1%	4.1%	7.5%
CN1CCN(c2ncc3nc(-c4cccc(C#N)c4)c(=O)n(Cc4ccc(F)cc4)c3n2)CC1	4.1%	1.7%	?	/	/	20µM*
O=C(CN1C(=O)/C(=C/c2ccco2)SC1=S)Nc1ccc(O)c(C(=O)O)c1	-0.9%	50.1µM*	1.7%	0.3%	/	1.6%
Cc1ccc(OCC(=O)NNC(=S)NC(=O)c2ccc(Br)o2)c(C)c1	-0.1%	11.8%	?	0.6%	/	?
CC(=O)C1=C(c2ccccc2)NC(=S)NC1c1cc(Cl)c(OC(C)C)c(Cl)c1 (stereo unspecified)	5.5%	5.9%	7.08µM*	0.4%	0.0%	5.01µM*
CCCCOc1ccc(S(=O)(=O)Nc2ccc(-c3ccc(N4CCC(C)CC4)nn3)cc2)cc1	0.7%	/	/	-1.3%	1.7%	/
CCOc1cc2[nH]c(=S)n(CCCOC)c(=O)c2cc1OCC	7.5%[38.3 µM]	-6.0%	11.2µM*	-0.5%	-2.1%	?
CCOC(=O)c1sc2nc3n(c(=O)c2c1C)CCC(C)CC3 (stereo unspecified)	/	22.4µM*	15.2%	-1.8%	13.2%	5.8%
CCOc1ccc2nc(N/C(N)=N/C(=S)Nc3ccc(OC)cc3)nc(C)c2c1	11.1%	4.1%	1.58µM*	3.7%	2.2%	?
CCCC1OC23CCCCC2C(C#N)(C(=N)O3)C1(C#N)C#N (stereo unspecified)	0.1%	-11.1%	-17.5%	?	-1.2%	5.5%
Cc1cc(N)c2ccccc2[n+]1CCCCCCCCCC[n+]1c(C)cc(N)c2ccccc21	/	4.47µM*!	?	/	1.1%	?
Cc1nn2c(NCc3ccccn3)cc(C(C)C)nc2c1-c1ccccc1	?	-9.6%	0.0891µM*	3.7%	?	0.631µM*
Cc1cccc(C(=O)Nc2ccc(C(=O)N/N=C/c3ccco3)cc2)c1	3.0%	/	/	-5.3%	/	/
COc1cccc(C2=Nn3c(nnc3-c3cccc(OC)c3OC)SC2)c1	/	-4.9%	-2.7%	/	/	-1.2%
O=C(COC(=O)c1cc(-c2cccs2)nc2ccccc12)c1ccc(Br)cc1	2.7%	/	/	-6.3%	1.9%	/
Cc1nc2ccccn2c1C(=O)NNS(=O)(=O)c1ccc(C(C)(C)C)cc1	1.9%	-0.7%	17.3%	0.8%	0.1%	15.8µM*
OCCNNC(=S)NC1CC2C=CC1C2 (stereo unspecified)	-1.1%	-12.0%	-34.3%	-0.1%	6.4%	13.2%
O=C(OCC(=O)N1CCCC1)c1ccc(Cl)c([N+](=O)[O-])c1	-1.2%	17.7%	-12.7%	/	/	14.3%
CC(=O)/C(=N\Nc1ccc(Cl)cc1)Sc1nnc(-c2ccccc2)n1-c1ccccc1	3.3%	-12.6%	6.31µM*	-0.9%	-1.0%	6.31µM*
Cc1ccc(CNC(=O)/C=C/c2ccc(Br)o2)cc1	1.4%	28.2µM*	26.5%	-2.0%	-3.2%	?
Cc1nnc(C)c2c(C)n(-c3ccccc3)c(C)c12	-1.0%	-3.7%	14.6%	-12.5%	/	1.1%

High-throughput results as filed in PubChem.
